Here are results for 23 molecules from PubChem BioAssay (NCI).

Test systems include T-47D breast; MDA-MB-435 melanoma; SW-620 colon; MCF7 breast; HCT-116 colon; HCC-2998 colon; KM12 colon; BT-549 breast.
Holding throughout (experiment): NCI-60 one-dose screen, 48 h (100 = growth as untreated, 0 = no growth, -100 = all killed)
Common to all, as to settings: 10 µM

Structures are written as SMILES. About 83,000 compounds went through this panel and 20% of them were active in at least one assay; those are over-represented in the sample as a whole.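 Each cell line was grown in a 96-well plate and treated with one concentration of compound for 48 hours. Values below 10 were considered active.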 Values without a mark were called inactive. Active and inactive are the calls of the source.

As to `COc1ccc(-c2nn(-c3cccc(Cl)c3)cc2-c2cc(-c3ccccc3)[nH]c(=O)c2C#N)cc1`, the growth with T-47D breast was 27.6%; in the test on MDA-MB-435 melanoma it was 81.5%; with SW-620 colon, 67.7%; in the test on MCF7 breast it was 52.9%; in the test on HCT-116 colon, 15.6%; with HCC-2998 colon, 49.9%. In the test on KM12 colon, the growth is 69.8%.

In the case of `C=C/C(C)=C/C[C@]1(C)[C@H](C)[C@@H](OC(=O)CCC)[C@H](O)[C@@]23C(=C[C@H](OC)C[C@@H]12)[C@@H](OC(=O)CCC)O[C@H]3OC(C)=O`, the growth was -40% (active) in the test on T-47D breast; -70.3% (active) with MDA-MB-435 melanoma; -61.1% (active) with SW-620 colon; 9.34% (active) with MCF7 breast; -70.3% (active) with HCT-116 colon; -80.7% (active) in the test on HCC-2998 colon. Further, the growth with KM12 colon is 8.41% (active).

In the case of `CCOC(=O)C(C)(c1ccccc1)c1ccccc1`, the growth in the test on T-47D breast is 99.1%; with MDA-MB-435 melanoma, 106%; in the test on SW-620 colon, 105%; in the test on MCF7 breast, 99.6%; in the test with HCT-116 colon it was 102%; in the test on HCC-2998 colon, 109%. Further, the growth with KM12 colon is 96.4%.

As to `COc1ccc(-c2nn(-c3cccc(Cl)c3)cc2-c2c(C#N)c(=O)n3[nH]c(-c4ccc(C)cc4)nc3c2C#N)cc1`, the growth with T-47D breast is 55.6%; with MDA-MB-435 melanoma, 10.8%; in the test with SW-620 colon it was -21% (active); with MCF7 breast it was 21.2%; with HCT-116 colon, 9.86% (active); in the test on HCC-2998 colon, 52.2%. In addition, the growth in the test on KM12 colon is 55.1%.

`COc1ccc(C2CC(c3cc(OC)c(OC)c(OC)c3)=NN2)cc1` (stereo not given): the growth with T-47D breast is 51.7%; in the test on MDA-MB-435 melanoma, 19.9%; in the test on SW-620 colon, 48%; in the test with MCF7 breast, 10.2%; in the test with HCT-116 colon it was 53.3%; with HCC-2998 colon, 79.3%. Further, the growth in the test on KM12 colon was 15.1%.

With `S=c1cnc2ccccc2[nH]1`, the growth with T-47D breast was 81.9%; in the test on MDA-MB-435 melanoma, 101%; with SW-620 colon it was 91%; in the test on MCF7 breast, 72.9%; with HCT-116 colon it was 88.3%; with HCC-2998 colon, 67.6%. In addition, the growth in the test on KM12 colon is 93.9%.

`COc1cc(C2CC(c3ccccc3)=NN2C(C)=O)cc(OC)c1OC` (stereo not given): the growth with T-47D breast is 34.1%; with MDA-MB-435 melanoma, -29.4% (active); with SW-620 colon it was 19.1%; in the test with MCF7 breast it was 14.6%; with HCT-116 colon, 19.3%; in the test with HCC-2998 colon it was 49.7%. In addition, the growth in the test with KM12 colon was 18.4%.

For `Nc1ncc(-c2cnn(C3CCNCC3)c2)cc1-c1nc2ccccc2o1`, the growth in the test on T-47D breast is -4.42% (active); in the test on MDA-MB-435 melanoma it was -55.5% (active); in the test with SW-620 colon it was -60.4% (active); with MCF7 breast it was 11.6%; with HCT-116 colon, -2.99% (active); in the test with HCC-2998 colon, 14.2%. Besides, the growth in the test on KM12 colon is -81.3% (active).

With `COc1cc(C2CC(c3ccc4c(c3)OCO4)=NN2c2ccccc2)cc(OC)c1OC` (stereo not given), the growth in the test with BT-549 breast is 71.9%; in the test with MDA-MB-435 melanoma, 30.7%; with SW-620 colon, 89.4%; with MCF7 breast it was 87.4%; with HCT-116 colon, 93.5%; in the test on HCC-2998 colon, 83.2%. In the test with KM12 colon, the growth was 60.9%.

Regarding `C[n+]1c2ccccc2nc2ccccc21`, the growth with T-47D breast was 1.26% (active); in the test with MDA-MB-435 melanoma, -40.9% (active); in the test on SW-620 colon, 11.2%; in the test on MCF7 breast, -19.4% (active); with HCT-116 colon, -15.5% (active); in the test on KM12 colon, 30.4%.

For `S=C1N(c2ccccc2)CN(C2CCCCC2)CN1c1ccccc1`, the growth in the test with T-47D breast is 94.3%; with SW-620 colon it was 104%; in the test with MCF7 breast, 88.7%; with HCT-116 colon it was 102%; in the test on HCC-2998 colon, 102%; with KM12 colon it was 110%.

In the case of `Nc1nc(-c2ccc(Cl)cc2)cc(-c2cc3ccccc3oc2=O)n1`, the growth in the test on MDA-MB-435 melanoma was 104%; in the test with SW-620 colon, 97.2%; in the test on MCF7 breast it was 79.8%; in the test with HCT-116 colon, 87.7%; with KM12 colon, 103%.

With `COc1ccc(/C=C2\CCCC3=C2N=C2SC(C)=CN2C3c2ccc(OC)cc2)cc1` (stereo not given), the growth with T-47D breast is 108%; with MDA-MB-435 melanoma, 90%; in the test on SW-620 colon, 99.6%; in the test on MCF7 breast, 88.8%; in the test on HCT-116 colon, 93.4%; in the test with HCC-2998 colon, 111%. Besides, the growth in the test with KM12 colon was 108%.

With `COc1cc2c(cc1OC)C(C(CCCCCC(CCC(C)C)C1NCCc3cc(OC)c(OC)cc31)CCC(C)C)NCC2` (stereo not given), the growth is -85.2% (active) in the test with T-47D breast; -83.8% (active) with SW-620 colon; -92.7% (active) in the test on MCF7 breast; -100% (active) in the test with HCT-116 colon; -94.2% (active) with HCC-2998 colon; -97% (active) with KM12 colon.

`COc1cc2cc(Oc3ccc(NC(=O)Nc4ccc(Cl)c(C(F)(F)F)c4)cc3)c(C)nc2cc1OC`: the growth is 21.4% with T-47D breast; -25.7% (active) with MDA-MB-435 melanoma; 7.51% (active) in the test with SW-620 colon; 2.59% (active) with MCF7 breast; -87.3% (active) in the test with HCT-116 colon; -13.1% (active) in the test on HCC-2998 colon. Further, the growth with KM12 colon was -16.4% (active).

As for `COc1cccc(-c2nc3sccn3c2-c2cccc(S(C)(=O)=O)c2)c1`, the growth is 98.7% in the test on T-47D breast; 110% in the test with MDA-MB-435 melanoma; 104% in the test with SW-620 colon; 79.6% in the test with MCF7 breast; 104% with HCT-116 colon; 94% in the test with HCC-2998 colon. In addition, the growth in the test on KM12 colon was 109%.

As to `CCN(CC)CCCC(Nc1c2ccc(Cl)cc2nc2ccc(OC)cc12)c1ccc(F)cc1` (stereo not given), the growth in the test with BT-549 breast is 81.5%; with MDA-MB-435 melanoma it was -86.9% (active); with SW-620 colon, -53.9% (active); in the test on MCF7 breast, -62.9% (active); with HCT-116 colon, -41% (active); with HCC-2998 colon, -85% (active). Besides, in the test with KM12 colon, the growth is 14.7%.

Take `c1ccc(CCCCc2ccc3ccccc3n2)cc1`: the growth was 102% in the test with BT-549 breast; 108% with MDA-MB-435 melanoma; 102% in the test on SW-620 colon; 108% in the test on MCF7 breast; 96% with HCT-116 colon; 92.9% with HCC-2998 colon. Further, in the test with KM12 colon, the growth is 106%.

With `N#Cc1cnn(C(=O)c2nn(-c3ccc(Cl)cc3)cc2O)c1N`, the growth is 3.29% (active) in the test with T-47D breast; 19.1% with MDA-MB-435 melanoma; 38% in the test on SW-620 colon; 10.9% in the test with MCF7 breast; 6.75% (active) in the test on HCT-116 colon; 11.9% in the test on HCC-2998 colon. Also, the growth in the test on KM12 colon is 19.1%.

Take `NC(=O)c1cccc(-n2ccc3cc(NC(=O)Nc4ccc(Cl)c(C(F)(F)F)c4)ccc32)n1`: the growth with T-47D breast is 68.5%; in the test on MDA-MB-435 melanoma, 74.9%; in the test on SW-620 colon, 111%; in the test with MCF7 breast it was 43.8%; with HCT-116 colon it was 67%; with HCC-2998 colon it was 96.3%. Also, in the test with KM12 colon, the growth was 64.4%.

In the case of `COc1ccc(C(=O)c2cc3c(OC)c(OC)c(OC)cc3[nH]2)cc1`, the growth was 34.9% in the test with T-47D breast; -0.263% (active) with MDA-MB-435 melanoma; 33.9% with SW-620 colon; 20.4% in the test on MCF7 breast; 28.1% with HCT-116 colon; 12.6% with KM12 colon.

With `CN(C)CCCOc1ccccc1NC1=C(Cl)C(=O)C(Nc2ccccc2OCCCN(C)C)=C(Cl)C1=O`, the growth in the test with T-47D breast is -37% (active); in the test with MDA-MB-435 melanoma, -76.2% (active); in the test on SW-620 colon, -46.8% (active); in the test on MCF7 breast it was -52.7% (active); in the test with HCT-116 colon it was -82.5% (active); with HCC-2998 colon, -87% (active). For the same molecule, in the test on KM12 colon, the growth was -34.2% (active).

In the case of `O=C1/C=C/[C@@H](O)[C@@H]2C[C@@H](O)C[C@H]2/C=C/CCC[C@@H](C(F)(F)F)O1`, the growth with T-47D breast is 82.3%; in the test with MDA-MB-435 melanoma, 93.5%; in the test on SW-620 colon, 93.9%; with MCF7 breast it was 67.1%; in the test on HCT-116 colon, 109%; in the test on HCC-2998 colon it was 107%. For the same molecule, the growth with KM12 colon is 99.3%.
